# Screening data deposited in PubChem by Broad Institute.
# Many of the other results were omitted from the sample, so hits are more common in it than they were.
# Tgondii IFNg: inhibitors of Toxoplasma gondii growth with IFN-gamma | hit rate 3.8% among 69,000 | Toxoplasma gondii growth in IFN-gamma-treated host cells; stronger effect = lower value | activity change, negative = inhibition, % (concentration not given with the values); in the data active means activity change below about -70%, passing the limit was not always enough;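 further: host cells are HeLa cells infected with Toxoplasma gondii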
# Starred values were filed as active, the others as inactive; ! = not active in a repeat.
SMILES,Tgondii IFNg
CCn1ccnc1-c1c(-c2ccccc2)ncn1CCN1CCOC1=O,3.9
COCCn1c2c(ccc1=O)CC(NCC1CCOC1)CC2 (centres undefined),-1.0
CCOC(=O)C(C)NC(=O)c1cc(-c2cccnc2)n[nH]1 (centres undefined),12.0
Cc1cc(C)c2c(n1)sc1c(=O)oc(C)nc12,13.9
Cc1nc(-c2ccccc2)sc1-c1nc(-c2ccc(C(C)(C)C)cc2)no1,-77.0*
O=C1CN(/N=C/c2ccc(-c3ccc([N+](=O)[O-])cc3)o2)C(=O)N1,-75.8*
CCC(=O)Nc1ccc2c(c1)OC[C@H](C)N(Cc1ccccc1)C[C@@H](C)[C@@H](OC)CN(C)C2=O,210.7
CCCN1C(=O)CCc2cc(NC(=O)c3ccc(Cl)s3)ccc21,-89.7*
CC(=O)NCC1CCCN(c2nc(C(C)(C)C)nc3c2cnn3C)C1 (centres undefined),-1.3
O=C(c1ccc(NCc2cccnc2)nc1)N1CCC(Oc2cccnc2)CC1,16.7
COc1ccc(CC(=O)N2CCC3(CC2)Nc2cc(F)ccc2-n2cccc23)cc1OC,59.3
CCOc1cccc(C2c3[nH]c4ccccc4c3CCN2C(=O)c2cccc(N(C)C)c2)c1 (centres undefined),407.7
CCOc1ccc(-c2nc(CSc3nc4c(=O)[nH]cnc4n3-c3ccccc3)c(C)o2)cc1OC,-21.9
CCn1c(SCc2nc(-c3ccc(C)cc3)oc2C)nc2c(=O)[nH]cnc21,23.6
CCOc1ccc(S(=O)(=O)N2CCc3nc(-c4ccccc4)sc3C2)cc1,14.8
Oc1[nH]c2ccccc2c1N=Nc1ccccc1,195.1
CC(C)N1CCOC2(CCN(C(=O)c3ccc[nH]3)CC2)c2ccccc21,0.4
CCS(=O)(=O)N1CC2CN(C(=O)CCc3ccccc3)C2C1 (centres undefined),113.1
CCOC(=O)[C@@]12CCCN(Cc3cccnc3)C[C@@H]1CN(C(C)=O)C2,2.2
COc1ccc2nc(CCN(C)C(=O)CC3COCCN3)[nH]c2c1 (centres undefined),8.1
O=C(Cn1ncc2c(N3CCN(c4ccccc4)CC3)ncnc21)Nc1cccc(Cl)c1,31.2
COc1ccc2c3c([nH]c2c1)[C@H](CO)N(C(=O)Nc1cccc(F)c1)CC31CCN(S(=O)(=O)c2cccc(C)c2)CC1,-53.8
Cc1ccc(NC(=O)c2c(O)c3cccnc3n(-c3cccc(F)c3)c2=O)c(C)c1,-32.7
Cc1ccc2c(c1)cc(C(=O)NCCc1nc3cc(C)c(C)cc3[nH]1)n2C,6.5
N#Cc1cc(Br)c(OCc2c(F)cccc2Cl)c(Br)c1,-78.0*
SMILES,Tgondii IFNg
CS(=O)(=O)N1C[C@H]2CN(Cc3ccncc3)C(=O)[C@@H]2C1,-2.7
Cc1ccc(S(=O)(=O)N2CCC3(CCCN(Cc4c(C)noc4C)C3)C2)cc1 (centres undefined),-14.8
CC(C)C[C@H](NC(=O)CNC(=O)c1cc(Cl)ccc1Cl)B(O)O,-79.3*
COc1ccc(C(=O)N2C[C@@H]3[C@H](c4ccccc42)[C@H](CO)N3Cc2ccccc2Cl)cc1,-1.1
CC(C)n1nccc1C(=O)N1CCN(S(=O)(=O)c2ccc(F)c(F)c2)CC1,40.6
COc1ccc(CN2COc3ccc(Cl)cc3C2)cc1,-89.1*
Nc1nc(Nc2ccc(S(N)(=O)=O)cc2)nn1C(=O)c1c(F)cccc1F,-71.8*
Cc1cccc(C)c1NC(=O)c1c(O)c2ccccc2n(-c2ccccc2)c1=O,-104.9*
CC(=O)N1CCc2c(nc(-c3ccccn3)nc2NCCc2ccc(F)cc2)C1,-41.3
O=C(c1cncc(N2C[C@@H]3[C@@H]4CC[C@@H](C4)[C@@H]3C2)n1)N1CCCC1,-10.0
O=C(O)CN1CCN(CC(=O)O)CCN([C@H](CO)C(O)CO)CCN(CC(=O)O)CC1.[Gd] (some centres undefined),14.6
Cn1cncc1CN1CCOC2(CCCN(c3cccc(F)c3)C2)C1 (centres undefined),22.1
COCCN1CC(C(=O)N(C)Cc2csc(C)n2)CC1=O (centres undefined),10.4
O=S(=O)(c1ccccc1)N1CCCC12CCN(Cc1ccc(O)cc1)CC2,-14.5
COC1CC2CC1CN2C(=O)c1cnoc1C (centres undefined),58.9
Cc1ccc(S(=O)(=O)Nc2ccc(S(=O)(=O)Nc3nc(C)cc(C)n3)cc2)cc1,48.1
Cc1nc(-c2cc(C(=O)CCN3CCOCC3)c3ccccn23)cn1C,-33.7
COc1ccccc1CNc1nc(C(C)(C)C)nc2c1cnn2C,-21.9
O=C(Nc1cccc(-n2cccn2)c1)C1CCN(S(=O)(=O)c2ccc(F)cc2)C1 (centres undefined),-51.1
C[C@H](CO)N1C[C@H](C)[C@H](CN(C)S(=O)(=O)c2ccc(Cl)cc2)OCCCC[C@H](C)Oc2ccc(NC(=O)Nc3ccc(C(F)(F)F)cc3)cc2C1=O,44.7
CCCS(=O)(=O)N1CCO[C@H]2[C@@H](OCc3ccccn3)CC[C@H]21,0.9
O=C(c1ccc2cccnc2n1)N1CC[C@@H](c2ccc3c(c2)OCO3)[C@H](O)C1,3.0
N#Cc1cccc(-c2ccc(C3[C@@H]4CN(Cc5ccccc5)C[C@H]3N4)cc2)c1 (some centres undefined),-21.1
CN(C)C(=O)CN1C[C@@H]2CCN(C(=O)Nc3ccccc3Cl)CC[C@H]2S1(=O)=O,-64.5
Cc1ccc(NC2CCCN(C(=O)CCn3ccc(=O)[nH]c3=O)C2)cc1C (centres undefined),9.7
SMILES,Tgondii IFNg
COc1cccc(CNC2=NCCNC23CCN(S(=O)(=O)c2ccc4c(c2)CCCC4)CC3)c1,7.5
COc1ccc(Cl)cc1NC(=O)C1CC(=O)n2c(nc3ccccc32)N1 (centres undefined),48.1
OCCN1CCN(CCCN2c3ccccc3Sc3ccc(C(F)(F)F)cc32)CC1,-96.8*!
O=C(Cc1cccc(F)c1)N1CCc2ncnc(C3CC3)c2CC1,-5.3
O=C(O)CSc1nc2ccccc2n1Cc1ccccc1,13.1
O=S(=O)(O)C(F)(F)F.O=S(=O)(O)C(F)(F)F.O=S(=O)(O)C(F)(F)F.[Bi],19.6
COc1ccc(-c2nc(C)c(C(C)=O)n2O)cc1OC,10.5
Nc1ccc(-c2ccc3ncc4ccc(=O)n(-c5cccc(C(F)(F)F)c5)c4c3c2)cn1,-75.9*
Cc1cc(C(=O)NC2CCC3(CCC(=O)N3)CC2)no1 (centres undefined),0.4
CCc1nc(CN(C)C(=O)c2cc(-c3ccccc3)no2)no1,5.9
COc1cccc(CC(=O)N2CCc3ncnc(NC4CC4)c3CC2)c1,-2.9
COc1ccc(N(Cc2nc(-c3ccccc3)oc2C)S(=O)(=O)c2ccccc2)cc1,-44.8
Cc1nc(-c2ccc(Cl)cc2)sc1CCNC(=O)C12CC3CC(CC(C3)C1)C2,-51.7
Cc1ccc(-c2nc(C(=O)N3CCCC(C)C3)c3n2CCCCC3)cc1 (centres undefined),-95.9*
Cc1ccc2c(c1C)-n1cccc1C1(CCN(S(=O)(=O)c3cccs3)CC1)N2,33.0
COc1cccc(C2CC(c3ccccc3O)=NC3(CCN(C(C)=O)CC3)N2)c1O (centres undefined),207.0
CCOC(=O)CC(=O)N1CCSC1COc1ccccc1OC (centres undefined),18.6
O=C(CCCc1nc(-c2ccc(F)cc2)no1)N1CCC(c2ccccc2)C1 (centres undefined),-66.6
CCCNC(=O)N(C)C[C@@H]1Oc2cc(C#C[C@H](C)O)ccc2S(=O)(=O)N([C@H](C)CO)C[C@H]1C,-69.9
COc1cc(C(=O)Oc2ccc(C3CCCCC3)cc2)cc(OC)c1OC,-93.6*
COc1ccc(-c2cc(C(F)(F)F)nn2-c2nc(-c3ccc(C)cc3)cs2)cc1,27.7
